FBA Mtb inh: Mtb FBA enzyme inhibitors, primary screen, biochemical, fluorescence, strain H37Rv. 360,000 compounds, 2.3% hits. inhibition, % at 1 µM. purified M. tuberculosis FBA, fluorescence read-out; in the data active = inhibition above about 27%;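 note: 0% = vehicle and 100% = reference inhibitor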
Target sequence (P9WQA3 whole entry, looked up): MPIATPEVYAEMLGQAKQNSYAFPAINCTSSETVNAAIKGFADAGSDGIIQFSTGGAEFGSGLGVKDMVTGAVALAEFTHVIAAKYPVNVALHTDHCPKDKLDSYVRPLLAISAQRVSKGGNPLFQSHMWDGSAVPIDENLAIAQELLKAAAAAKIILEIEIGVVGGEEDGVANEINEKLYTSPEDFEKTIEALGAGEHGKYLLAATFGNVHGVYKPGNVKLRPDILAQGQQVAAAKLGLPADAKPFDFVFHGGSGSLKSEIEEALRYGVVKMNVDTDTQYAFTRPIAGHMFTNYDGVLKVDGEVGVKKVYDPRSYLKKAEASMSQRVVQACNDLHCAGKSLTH
Anthrax LF prot: Bacillus anthracis LF protease inhibitors, primary screen, biochemical, multiplex microsphere, MLPCN library | Lethal factor (Bacillus anthracis), P15917 | multiplex microsphere protease cleavage assay | inhibition, % at 10 µM | 360,000 compounds, 0.12% hits; note: plate controls were buffer without enzyme for full effect and enzyme alone for no effect
BoNT-F LC inh: BoNT/F light chain protease inhibitors, primary screen, biochemical, flow cytometry, MLPCN library; Multiplex microsphere protease cleavage assay; inhibition, % at 10 µM; 360,000 compounds, 0.22% hits; in the data active = inhibition above about 35%, passing the limit was not always enough; inconclusive = no clear call, values can overlap the other calls; note: plate controls were buffer without enzyme for full effect and enzyme alone for no effect
GDH-TPI counter-1: GDH-TPI coupling enzyme inhibitors, primary screen, artefact control for M. tuberculosis FBA inhibitor project, biochemical, absorbance, full deck; GDH-TPI coupled enzyme counterscreen, NADH absorbance; 360,000 compounds, 1.2% hits; AID 588335, 2011; inhibition, % at 4.8 µM; in the data active = inhibition above about 30%;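 note: 0% = DMSO wells and 100% = wells lacking the enzyme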
Autofluor counter: counter-screen for toxin protease inhibitors: compound fluorescence; compound autofluorescence counterscreen, microsphere flow cytometry; stronger effect = higher value; fluorescence intensity (concentration not given with the values); 360,000 compounds, 3.1% hits; AID 624483; in the data active = fluorescence intensity above about 16000; inconclusive = no clear call, values can overlap the other calls
BoNT A protease: BoNT/A light chain protease inhibitors, primary screen, biochemical, flow cytometry, MLPCN library; multiplex microsphere protease substrate cleavage; 360,000 compounds, 0.17% hits; Botulinum neurotoxin type A light chain protease (Clostridium botulinum A str. ATCC 3502); inhibition, % at 10 µM; note: plate controls were buffer without enzyme for full effect and enzyme alone for no effect
Mtb FBA inh conf: M. tuberculosis aldolase blockers, biochemical, fluorescence, strain H37Rv, confirmation. shares compounds with FBA Mtb inh. inhibition, % at 1 µM. purified M. tuberculosis FBA, fluorescence read-out. 5,600 compounds, 78% hits; in the data active = inhibition above about 27%;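 note: 0% = vehicle wells and 100% = reference inhibitor wells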
GDH-TPI counter-2: GDH-TPI coupling enzyme inhibitors, artefact control for M. tuberculosis FBA inhibitor project, biochemical, fluorescence, high throughput; 5,600 compounds, 81% hits; GDH-TPI coupled enzyme counterscreen; inhibition, % at 1 µM; shares compounds with FBA Mtb inh; AID 652141, 2013; in the data active = inhibition above about 10%
* = called active by the depositor; ? = inconclusive; / = no result given; + = active, no number. Only some compounds are listed: those with a hit (about 6.7% of all), similar ones and a draw of the others. Cut-off read from the data, not from the text of the source, unless noted: active = inhibition above about 30%; inconclusive = no clear call, values can overlap the other calls; inactive = below that.

SMILES	FBA Mtb inh	Anthrax LF prot	BoNT-F LC inh	GDH-TPI counter-1	Autofluor counter	BoNT A protease	Mtb FBA inh conf	GDH-TPI counter-2
CSC1=NC(NCCCO)c2c(sc3c2CC(C)(C)OC3)N1 (stereo unspecified)	28*	-1	-2	12	4487	1	107*	92*
Cc1c(C)c2ccc(OC(C)C(=O)NC3CCN(Cc4ccccc4)CC3)cc2oc1=O (stereo unspecified)	84*	2	4	-7	5951	0	8	-3
Oc1ccc(C2C=C(c3ccc(F)cc3)Nc3ncnn32)cc1 (stereo unspecified)	3	-1	-4	14	5243	0	/	/
O=c1c2c(nc3c(-c4ccccc4)c[nH]n13)CCC2	43*	-1	0	10	8867	1	59*	38*
O=C(N/N=C/c1ccncc1)c1cccs1	-2	24	-19	5	3837	-3	/	/
CCC(=O)N(Cc1cc(=O)[nH]c2ccccc12)c1ccccc1	5	-2	2	4	3134	0	/	/
CCC(C)Sc1cccc(-c2nc3ccccn3c2NCc2ccccc2)c1 (stereo unspecified)	32*	-9	-8	5	3845	0	113*	91*
Cc1ccc(C2C=C(c3ccccc3)Nc3nc(N4C(=O)CCC4=O)nn32)cc1 (stereo unspecified)	22	-3	-6	9	4559	-1	/	/
N#Cc1nc(-c2ccco2)oc1NCCCN1CCOCC1	56*	-9	0	19	22603*	0	+	+
CCCCn1c(NC(=O)c2ccco2)c(C(=O)OCC)c2nc3ccccc3nc21	80*	-6	-4	25	12004	0	2	1
COc1ccc(Nc2oc(-c3ccc(F)cc3)nc2C#N)cc1	2	/	/	6	/	/	/	/
CCNCCNC(=O)c1c(O)c2cccc3c2n(c1=O)CCC3	0	/	/	7	/	/	/	/
Cc1nccc(-c2ccc3c(c2)OCO3)n1	29*	0	-4	9	4456	0	68*	48*
CCOc1ccc2c(c1)s/c(=N\S(=O)(=O)c1ccc(OC)cc1)n2C(F)F	0	-3	2	-11	2851	0	/	/
CCc1cccc(NS(=O)(=O)c2cccc3cccnc23)c1	0	-2	?	8	4312	4	/	/
COc1ccc(-c2ccc(CCC(=O)O)n2CC2CCCO2)cc1 (stereo unspecified)	33*	0	0	11	2863	1	+	144*
CNC(=O)/C(C#N)=C/c1c(N2CCCCCC2)nc2c(C)cccn2c1=O	28*	11	6	7	4283	-2	+	184*
COc1ccccc1-c1coc2c(CN3C(C)CCCC3C)c(O)ccc2c1=O (stereo unspecified)	20	5	-11	6	4126	-2	/	/
CCCCn1nnc(NC(=O)C(c2ccccc2)c2ccccc2)n1	-1	-10	-6	-4	4534	0	/	/
Cc1ccc(S(=O)(=O)N2CCC(C(=O)OCC(=O)N3CCCCC3C)CC2)cc1C (stereo unspecified)	2	-6	4	6	6391	-1	/	/
Cc1ccc(-n2ncc3c2CCCC3NC(=O)CCc2c(C)noc2C)cc1C (stereo unspecified)	36*	1	-1	-1	5364	2	+	+
N#Cc1c(NC2CCCCC2)nc(-c2ccco2)c2c1CCCC2	25	0	3	0	3201	3	/	/
COc1cc2oc3ccc(C#Cc4ccccn4)cc3c(=O)c2cc1OC	67*	-11	3	5	3429	0	-3	-5
COCc1[nH]c(=S)[nH]c(=O)c1C	-1	1	?	13	3198	-3	/	/
Cc1nn(CC(=O)Nc2ccc3c(c2)nc2n3CCN(C3CCCCC3)C2)c(=O)c2ccccc12	51*	-17	-46	-1	5092	2	130*	101*
SMILES	FBA Mtb inh	Anthrax LF prot	BoNT-F LC inh	GDH-TPI counter-1	Autofluor counter	BoNT A protease	Mtb FBA inh conf	GDH-TPI counter-2
CN(C)c1ccc(CNC(=O)C2(C)Cc3c(-c4ccc(N(C)C)cc4)ccnc3O2)cc1 (stereo unspecified)	46*	-3	-5	30	2882	0	58*	50*
CC(C#N)(Nc1ccc(Cl)cc1)c1cccnc1 (stereo unspecified)	28*	-2	-8	10	6694	0	+	+
CN(C)c1ccc(CNC2CC(C)(C)NC(C)(C)C2)cc1	3	2	-9	-6	9379	-2	/	/
Cc1ccc(CCNC(=O)CN2C(=O)COc3ccc(S(=O)(=O)N4CCCCC4)cc32)cc1	3	-2	-2	-11	5369	0	/	/
O=C(COC(=O)c1ccccc1C(=O)c1ccccc1)Nc1cccc([N+](=O)[O-])c1	55*	0	-2	5	2560	0	85*	74*
O=C1Nc2ccc(S(=O)(=O)NCCCO)c3cccc1c23	52*	-1	16	28	3844	-4	94*	61*
CCCc1cc(=O)oc2cc(OCC(=O)N3CCC(C(=O)O)(c4ccccc4)CC3)ccc12	76*	4	-9	22	4276	-1	101*	81*
COCC(C)NC(C(=O)Nc1cccc(C(C)=O)c1)c1ccccc1 (stereo unspecified)	-3	-2	7	10	4178	0	/	/
CN(C)CCNc1oc(-c2cccc(Cl)c2)nc1C#N	57*	1	-4	1	20990*	-4	20	11*
COc1cc2c(OC)cccc2cc1C(=O)O	65*	3	-19	11	7099	-1	+	+
COc1ccc(CC(=O)N2CCN(C(=O)Cc3ccc(OC)cc3)CC2)cc1	4	-5	?	1	5477	-5	/	/
CNc1oc(-c2ccc(OCc3ccccc3)cc2)nc1C#N	74*	1	-3	6	2513	0	84*	70*
O=C(Nc1ccc2c(c1)OCO2)c1cc(C2CCCCN2C(=O)c2ccc3c(c2)CCO3)on1 (stereo unspecified)	-2	1	3	0	3548	0	/	/

Screening data from PubChem.
